# The whole screen tested about 310,000 compounds, of which about 14,000 (4.5%) showed an effect of 50% or more. Effects have a minus sign here. Shown is part of a subset that was picked to be rich in strong results.
# Biological target: human ether-à-go-go-related gene (hERG) potassium channel (human, UniProt Q12809)
# Assay: primary screen, population patch clamp on CHO cells stably expressing hERG; higher = less effect of the substance
# 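Also: peak tail current of the secondary pulse compared with the same well before compound.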
# Chain of human ether-à-go-go-related gene (hERG) potassium channel (Q12809 whole entry, looked up): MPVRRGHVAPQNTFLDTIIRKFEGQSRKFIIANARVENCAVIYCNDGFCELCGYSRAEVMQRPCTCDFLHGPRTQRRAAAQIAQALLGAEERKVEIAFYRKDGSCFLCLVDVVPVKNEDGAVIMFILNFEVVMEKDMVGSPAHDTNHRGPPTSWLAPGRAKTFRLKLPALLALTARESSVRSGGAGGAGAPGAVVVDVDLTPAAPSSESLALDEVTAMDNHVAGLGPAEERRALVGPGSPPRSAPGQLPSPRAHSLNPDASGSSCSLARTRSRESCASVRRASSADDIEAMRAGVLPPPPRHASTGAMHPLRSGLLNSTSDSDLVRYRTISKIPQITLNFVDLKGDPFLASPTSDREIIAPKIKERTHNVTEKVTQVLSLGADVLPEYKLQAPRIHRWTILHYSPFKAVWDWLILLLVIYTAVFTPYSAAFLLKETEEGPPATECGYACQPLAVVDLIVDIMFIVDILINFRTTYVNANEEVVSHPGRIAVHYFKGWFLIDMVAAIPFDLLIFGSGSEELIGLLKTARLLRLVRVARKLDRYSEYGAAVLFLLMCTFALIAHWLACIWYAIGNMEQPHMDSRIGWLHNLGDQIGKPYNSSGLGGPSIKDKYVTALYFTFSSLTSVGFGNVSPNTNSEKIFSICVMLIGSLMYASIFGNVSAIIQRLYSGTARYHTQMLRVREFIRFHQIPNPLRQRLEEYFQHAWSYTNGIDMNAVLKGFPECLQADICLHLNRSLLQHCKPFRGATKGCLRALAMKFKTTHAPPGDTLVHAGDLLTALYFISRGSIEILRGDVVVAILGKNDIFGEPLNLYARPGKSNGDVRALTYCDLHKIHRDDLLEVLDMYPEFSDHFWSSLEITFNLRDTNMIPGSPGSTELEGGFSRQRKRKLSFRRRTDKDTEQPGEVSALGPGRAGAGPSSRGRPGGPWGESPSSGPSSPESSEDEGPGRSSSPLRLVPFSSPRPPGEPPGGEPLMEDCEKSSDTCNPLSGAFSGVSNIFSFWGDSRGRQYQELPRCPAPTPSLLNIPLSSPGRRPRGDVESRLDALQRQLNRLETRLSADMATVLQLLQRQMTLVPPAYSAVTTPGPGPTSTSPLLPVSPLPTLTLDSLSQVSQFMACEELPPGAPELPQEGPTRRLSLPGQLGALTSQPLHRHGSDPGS
row,SMILES,"hERG current change (%, negative = inhibition) at 10uM [%]"
1,O=C(c1ccc(Br)o1)N1CCN(c2ccc3nnc(-c4ccccc4)n3n2)CC1,-79.1
2,CC1CCC(C(C)C)C(OC(=O)CSc2n[nH]c(=O)[nH]c2=O)C1 (stereo not shown),-19.9
3,CC(C)[NH+]1CCC2(CC1)C(C#N)=C(N)NC([S-])=C2C#N,-4.59
4,CCn1c(SC(C)C)nnc1C1CCN(S(=O)(=O)c2ccc(OC)cc2)CC1,-20.6
5,COC(=O)c1ccc(N2CCN(S(=O)(=O)c3c(C)cc(C)cc3C)CC2)c([N+](=O)[O-])c1,21.4
6,O=C(NCCN1CCN(C(=O)c2ccc(F)cc2)CC1)c1ccc(F)cc1,-70.1
7,CCNC(=O)c1ccccc1NC(=O)c1cccc(S(=O)(=O)N2CCC(C)CC2)c1,-55.4
8,COc1cccc(CN2CCN(Cc3ccon3)CC2CCO)c1 (stereo not shown),0.227
9,NC(=O)NC(=O)CSc1nnc(-c2ccco2)n1Cc1ccccc1,5.78
10,O=C(Cn1nnc(-c2ccccc2)n1)Nc1cccc(S(=O)(=O)N2CCOCC2)c1,-56.2
11,Cc1ccc2nc3c(c(C(=O)O)c2c1)CCC3,2.29
12,CCN(CC)c1ccc(NC(=O)c2ccc(Br)o2)cc1,-24.3
13,Cc1ccc(S(=O)(=O)N(C)c2ccc(OCC(=O)N3CCCCC3)cc2)cc1,-10.5
14,O=C(O)CC1Sc2ccccc2NC1=O (stereo not shown),-13.4
15,COc1ccccc1NC(=O)CN1CCN(c2ccccc2)CC1,-12.7
16,CCOC(=O)C1C2C=CC3(CN(Cc4cccs4)C(=O)C13)O2 (stereo not shown),1.73
17,COc1ccccc1CC(=O)N(CCC1=CCCCC1)c1c(N)n(Cc2ccccc2)c(=O)[nH]c1=O,-12
18,COc1ccccc1NC(=O)CN1CC(=O)Nc2ccccc21,20.5
19,COC(=O)c1ccc(Cn2nc(-c3ccc(C)cc3)ccc2=O)cc1,23.5
20,COc1cccc(C(C(=O)NCC2CCCO2)N(C(=O)Cn2nnc3ccccc32)c2ccc(NC(C)=O)cc2)c1OC (stereo not shown),6.49
21,CCCCN(C)C(=O)c1ccc(S(=O)(=O)N2CCOCC2)cc1,17.3
22,Cc1cccc(NC(=S)NC2CC3CCCC(C2)N3Cc2ccco2)c1 (stereo not shown),-21.7
23,CCOc1ccccc1C(=O)NCCNC(=O)c1ccccc1OCC,-2.01

row,SMILES,"hERG current change (%, negative = inhibition) at 10uM [%]"
1,CCOC(=O)CC(NC(=O)c1cc2cc(Cl)cc(Cl)c2oc1=O)c1cccc([N+](=O)[O-])c1 (stereo not shown),-66.8
2,CCOc1ccccc1NC(=O)COC(=O)CC(C)(C)CC1=NS(=O)(=O)c2ccccc2N1,-60.5
3,COc1ccccc1N1CCN(C(=O)CSc2nc3ncnc(N)c3[nH]2)CC1,21.3
4,CC(C)CCN1CCC(n2nccc2NC(=O)C2CCOC2)CC1 (stereo not shown),15.3
5,CSc1ccccc1NC(=O)CN1CCN(S(=O)(=O)c2ccccc2[N+](=O)[O-])CC1,-52.2
6,O=C(COC(=O)c1ccccc1NCCO)Nc1cc(C(F)(F)F)ccc1N1CCOCC1,-60.2
7,COc1ccc(/C=N/NC(=O)c2ccco2)cc1Cn1nc(C)cc1C,-2.47
8,O=C(Nc1cccc(Cl)c1N1CCCC1)c1ccco1,6.11
9,NS(=O)(=O)c1ccc(OC(=O)CNC(=O)OCc2ccccc2)cc1,11
10,Cc1ccccc1CN1[C@@H]2c3ccccc3C[C@@H]2OCCS1(=O)=O,-3.4
11,CN(C)CCO[C@@H](c1ccc(Cl)cc1)c1ccccn1.O=C(O)/C=C\C(=O)O,-29.5
12,CCOC(=O)N1CCC(NC(=O)CCC(=O)c2ccccc2)CC1,10.8
13,Br.CCc1nnc2n1N=C(c1cccc([N+](=O)[O-])c1)CS2,-32.1
14,CC(C)OCCCNC(=O)c1cccs1,-9.39
15,CC(C)(C)n1cnc2cc(NC(=O)c3ccccc3)ccc21,-9.28
16,Cc1ccc2c(C(=O)CN3CCC(C(N)=O)CC3)c(C)[nH]c2c1,5.21
17,CCOC(=O)C1CCN(C(C)C(=O)c2c[nH]c3ccccc23)CC1 (stereo not shown),-42.2
18,COc1ccc(C)cc1-n1c(SCC(=O)Nc2cc(C)on2)nc2sc(C)c(C)c2c1=O,-2.19
19,CCCn1cnc2cc(NCc3ccc(Br)cc3)ccc21,-73.9
20,Cc1ccc2nc(SCC(=O)NCc3ccco3)nc(=O)n2c1,8.08
21,COc1ccc2[nH]cc(C(=O)CN3CCC(C)CC3)c2c1,-5.75
22,O=C(NCCS(=O)(=O)N1CCN(c2ccccc2F)CC1)c1ccc(Br)cc1,4.45
23,COc1ccc(C(=S)N2CCN(c3cccc(Cl)c3)CC2)c(OC)c1,3.25

row,SMILES,"hERG current change (%, negative = inhibition) at 10uM [%]"
1,CCCNCc1cc(Br)ccc1OCC(=O)NCCc1ccccc1,-63.5
2,O=C(c1cc2ccccc2o1)N1CCCCCC1,-5.92
3,COc1ccc2cc(C(C)C(=O)N3CCC(C)CC3)ccc2c1 (stereo not shown),-71.9
4,O=C(NCC1CCN(Cc2ccccc2F)CC1)Nc1cccc(Br)c1,-43.2
5,Cc1cc(C)c(OCC(=O)NCC(c2ccco2)N2CCCCC2)c(C)c1 (stereo not shown),-52.1
6,Cc1ccccc1C(=O)c1cccn1CC(=O)NCCC1=CCCCC1,20.5
7,CN(C)CCCNc1oc(/C=C/c2ccccc2)nc1C#N,-32.5
8,Cc1onc(-c2ccccc2)c1C(=O)OCC(=O)Nc1ccc(C#N)cc1,-27.7
9,COc1ccc(-c2cc(C(=O)N3CCN(c4ncccn4)CC3)c3ccccc3n2)cc1,-33.4
10,CCCn1nnnc1NCc1ccc(N(C)C)cc1,1.95
11,CS(=O)(=O)O.OC(c1cc(C(F)(F)F)nc2c(Cl)cc(Cl)cc12)C1CCCCN1 (stereo not shown),-23.8
12,COc1ccccc1S(=O)(=O)Cc1ccc(C(=O)NC2CC2)o1,18.5
13,OC(CNc1nc(-c2cccnc2)nc2ccccc12)c1ccccc1 (stereo not shown),-36.4
14,O=C(CN1CCN(CCC(=O)Nc2ccccc2F)CC1)Nc1ccc(F)cc1,-72.6
15,Cc1ccc(N(C(=O)c2ccc3c(c2)OCO3)C2C=CS(=O)(=O)C2)cc1 (stereo not shown),-29.7
16,Cn1c(/C=C/c2ccccc2[N+](=O)[O-])nc2ccccc2c1=O,5
17,Cl.OCCN1CCN(CC(O)COc2ccc3c(c2)OCO3)CC1 (stereo not shown),12.7
18,CCOc1ccc(N(CC(=O)NCCCOC)S(C)(=O)=O)cc1,4.53
19,Cc1nonc1CC(=O)N1CCCC(C(=O)c2cccc(C(F)(F)F)c2)C1 (stereo not shown),-56.2
20,CSc1ccc(CCNS(=O)(=O)c2c(C)[nH]c(C)c2C(=O)N2CCCCC2)cc1,-15.2
21,CCCCN(C)S(=O)(=O)c1cc(Br)cc2c1N(C(=O)C1CC1)CC2,-51.6

# — article PMC4336329 (PLoS ONE, 2015)
